Reference: PubChem BioAssay

Assay: basal RPMI8226 mitochondrial membrane potential changes, profiling panel, cell-based, JC-1 fluorescence, 24 h, 100 nL compound (AID 1169); note: test concentration not given here
Conditions: RPMI8226 myeloma, JC-1 mitochondrial potential fluorescence, higher = more signal

SMILES | z-score
COCCOC(=O)N1C(=O)[C@@]2(c3cc(C#CCNC(N)=O)ccc31)[C@H](C(=O)N1CCc3cc(OC)c(OC)cc3C1)[C@H]1C(=O)O[C@H](c3ccccc3)[C@H](c3ccccc3)N1[C@@H]2c1ccc(OCCO)cc1 | -0.468
CCOC(=O)C1=CC[C@@H](c2ccccc2)N(S(=O)(=O)c2ccc(C)cc2)[C@H]1C(=O)OCC | -0.619
O=C(CS)NCCCCCCNC(=O)[C@@H]1C[C@@H]2C(=O)N3CCC[C@H]3C(=O)N2[C@@H]1c1ccc(O)cc1 | 0.653
CCOC(=O)C1=CCC(c2ccc([N+](=O)[O-])cc2)N(S(=O)(=O)c2ccc(C)cc2)C1 (stereo unspecified) | 0.877
COCCOC(=O)N1C(=O)[C@@]2(c3cc(C#CCNC(N)=O)ccc31)[C@H](c1ccc(O)cc1)N1[C@H](c3ccccc3)[C@H](c3ccccc3)OC(=O)[C@H]1[C@@H]2C(=O)Nc1nc2ccccc2s1 | -1.03
O=c1cccc(CCc2ccccc2)o1 | -0.976
O=C1N(CCS(=O)(=O)c2ccccc2)Cc2ccccc2[C@H]2OC(c3ccc(OCCCO)cc3)=N[C@@]12CCS(=O)(=O)c1ccccc1 | -0.81
CN(C)C(=O)[C@@]1(CCC(=O)OC(C)(C)C)N=C(c2ccc(OCCCO)cc2)O[C@H]1c1ccccc1 | -1
O=C1C2C=CC(C(O)c3ccc(-c4ccccc4)s3)N(n3cnnc3)C2C(=O)N1Cc1ccccc1 (stereo unspecified) | -0.128
CC(C)C(O)C1C=CC2C(=O)N(c3ccccc3)C(=O)C2N1Nc1ccc(C#N)cc1 (stereo unspecified) | -0.775
COC(=O)c1ccc(C(O)C2C=CC3C(=O)N(C)C(=O)C3N2NC(=O)OC(C)(C)C)o1 (stereo unspecified) | -0.535
